High-throughput results (PubChem BioAssay)
This is one part of a sample in which hits are shown more often than they occur.
CHX counter – Cycloheximide Counterscreen for Small Molecule Inhibitors of Shiga Toxin; cell reporter, cycloheximide protein synthesis inhibition counterscreen; max response, %; actives 12% (n = 300,000); AID 2314, 2010; in the data active = max response mostly above about 13%, no sharp cut-off; inactive = mostly below about 14%; note: read at 38.3 µM for the half of the compounds with a filed dose
RE007 growth inh – qHTS Assay for Inhibitors of the HIV-1 protein Vpr | S. pombe RE007 Vpr strain, BacTiter-Glo ATP luminescence, 24 h | Potency, µM (highest dose often 92.2 µM), actives largely listed as inhibitors | actives 0.21% (n = 360,000) | AID 651644, 2012; active = well fitted falling curve with a large enough effect; inconclusive = small, poorly fitted or top-dose-only effect; inactive = no such curve, though single readings can be large or run the other way; note: nearly all actives have a fitted effect of over 50% in size
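Fission yeast RE007 carrying one integrated HIV-1 vpr copy, seeded at OD 0.01 in PMG+AL medium with 23 nL pinned compound. Grown 24 h at 30 degrees; viability read by BacTiter-Glo luminescence after 5 min.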
Tb PYK inh – qHTS of Trypanosoma Brucei Inhibitors | pyruvate kinase (Trypanosoma brucei), Q57TT1 | TbPYK enzyme, Kinase-Glo Plus ATP luminescence, 45 min | Potency, µM (highest dose often 76.8 µM), most hits filed as inhibitors | actives 0.12% (n = 410,000); note: nearly all actives have a fitted effect of over 50% in size
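Assay buffer: 50 mM TEA pH 7.2, 100 mM KCl, 10 mM MgCl2, 0.05% BSA, 0.01% Tween-20. Pyruvate kinase from T. brucei plus substrate met compound, then ADP (130 uM final). Luminescence was read post 45 min RT.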
Shiga inhibitor – A qHTS for Small Molecule Inhibitors of Shiga Toxin; Vero cells, Shiga toxin protein synthesis inhibition reporter; inhibition, % at 38.7 µM; actives 9.2% (n = 290,000); in the data active = inhibition mostly above about 28%, no sharp cut-off; inactive = mostly below about 43%
Giardia FBPA inh – qHTS Assay for Inhibitors of Fructose-1,6-bisphosphate Aldolase from Giardia Lamblia; purified Giardia FBPA; Potency, µM (series often up to 59.6 µM), actives largely listed as inhibitors; actives 0.71% (n = 290,000); A8B2U2; note: nearly all actives have a fitted effect of over 55% in size
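40 nM FBPA preincubated 10 min at RT with compound (up to 57.5 uM final), then substrate plus GAPDH/TPI/NAD/arsenate coupling and diaphorase/resazurin added. Fluorescence read after 20 min at RT, 525/598 nm.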
LmPK inhibitor – qHTS Assay for Inhibitors of Leishmania Mexicana Pyruvate Kinase (LmPK). Q27686. purified LmPK, Kinase-Glo ATP luminescence, 1 h. Potency, µM (titrated, usually from 57.5 µM), hits mostly inhibitors. actives 0.37% (n = 290,000). AID 1721, 2009
Target sequence (Q27686 whole entry, looked up): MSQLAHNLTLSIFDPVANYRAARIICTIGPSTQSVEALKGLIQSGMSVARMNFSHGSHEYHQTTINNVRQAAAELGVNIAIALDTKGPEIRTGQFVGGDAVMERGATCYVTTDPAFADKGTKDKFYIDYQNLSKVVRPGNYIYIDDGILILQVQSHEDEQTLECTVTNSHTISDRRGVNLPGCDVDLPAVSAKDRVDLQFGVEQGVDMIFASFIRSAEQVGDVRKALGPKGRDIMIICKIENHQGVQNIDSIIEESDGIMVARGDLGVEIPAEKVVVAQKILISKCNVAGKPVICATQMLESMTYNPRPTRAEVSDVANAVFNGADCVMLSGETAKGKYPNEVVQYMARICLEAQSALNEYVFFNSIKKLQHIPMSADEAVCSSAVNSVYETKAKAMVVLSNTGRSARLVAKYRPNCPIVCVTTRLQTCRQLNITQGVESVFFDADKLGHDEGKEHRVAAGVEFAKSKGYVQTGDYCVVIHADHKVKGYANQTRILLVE
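qHTS format; LmPK 0.1 nM; substrates PEP 0.5 mM and ADP 0.1 mM. One-hour room-temperature incubation, then coupled luciferase luminescence; 0.5 nM enzyme wells mark activation.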
Hits are given with their value; . = inactive; ? = inconclusive; / = not tested or not shown; + = active, no number; ! = a repeat was not active; [ ] = dose if it differs, or a comment. Unless noted, calls come from the whole dose curve; as a rule, active = well fitted curve in the direction sought with a large enough effect; inconclusive = small, poorly fitted or top-dose-only effect, or another doubt; inactive = no such curve, though single readings can be large; an effect the other way counts as inactive or inconclusive.

SMILES | CHX counter | RE007 growth inh | Tb PYK inh | Shiga inhibitor | Giardia FBPA inh | LmPK inhibitor
CNc1c([N+](=O)[O-])cnn1-c1ccccc1F | 41 | . | . | . | . | .
Cc1ccc(C2C3C(=O)N(c4ccccc4)C(=O)C3N3CCCN23)cc1 (configuration not stated) | 28.3 | . | . | . | . | .
Cc1cccnc1NC(=S)NC(=O)c1oc2ccccc2c1C | 40 | . | . | 79 | ? | .
CCc1cccc(NC(=O)Cn2c(=O)n(CCC(=O)NCc3ccccc3Cl)c(=O)c3sccc32)c1 | / | / | . | / | / | /
CC1=C(C(=O)NCc2cccc(F)c2)C2(CCCCC2)OC1=O | / | / | . | / | / | /
O=C(Nc1cc(Oc2ccc(Cl)cc2)cc([N+](=O)[O-])c1)c1ccco1 | 47 | . | . | 74 | . | .
O=C1C2C3C=CC(C3=C3CCCCC3)C2C(=O)N1c1ccccc1 (configuration not stated) | . | 35.5µM | . | . | . | .
Cc1ccc(C(=O)Nc2nnc(CC(=O)N/N=C/c3ccncc3)s2)cc1 | 30 | . | . | 57 | . | .
O=C(NC(=S)NCc1ccccc1)c1ccccc1F | . | .[3.69 µM] | / | . | / | .
Cc1ccc2c(CNC3CCC(C)CC3)c(C(=O)O)n(Cc3cccc(F)c3)c2c1 (configuration not stated) | / | / | . | / | / | /
CC1C(=O)OC2CC34C5CC(C(C)(C)C)C36C(OC(=O)C6O)OC4(C(=O)O5)C21O (configuration not stated) | / | / | / | / | . | /
Cc1cc(C)[n+]2n1C(=O)C(c1ccccc1)=C2[O-] | 33! | . | . | . | . | .
COc1ccc(OC)c(NC(=O)c2ccc(OC3CSC3)cc2)c1 | 21 | . | . | . | . | .
CSCCC(NS(=O)(=O)c1cccs1)C(=O)Nc1ccc(C)c(Cl)c1 (configuration not stated) | / | / | . | / | / | /
Fc1ccc(NC(=S)N2CCCCC2)cc1 | . | . | . | . | . | .
CC1CCC/C(=C\Nc2ccc3c(c2)OCO3)C1=O (configuration not stated) | 32.7 | . | . | 51.2 | ? | .
COCCNc1nc(C)nc2c1nc(-c1ccccc1)n2CCN1CCCC1 | / | / | / | / | . | /
O=C(CSc1nc2ccccc2s1)N1CCOCC1 | 29 | . | . | + | . | .
CC(=O)c1ccc(COC(=O)c2cc3ccccc3oc2=O)cc1 | 25 | . | . | . | . | .
CCCC(O)c1nc2ccccc2n1Cc1ccccc1OC (configuration not stated) | / | / | . | / | / | /
COC(=O)N1[C@H](C)C=C[C@]1(Cc1ccccc1)C(=O)NCc1ccc(N(C)C)cc1 | / | / | / | / | . | /
C=CS(=O)(=O)c1sc(Cl)c(N2CCOCC2)c1[N+](=O)[O-] | 16 | . | . | . | . | .
Cc1ccc(-n2c(CNc3ccc(C)c(Cl)c3)n[nH]c2=S)cc1 | . | . | 4.5µM | . | . | ?
O=C(c1ccc2ccccc2c1)N1CCCCC1 | . | . | . | . | . | .
O=C(c1ccccc1)c1ccccc1 | . | . | . | . | . | /
SMILES | CHX counter | RE007 growth inh | Tb PYK inh | Shiga inhibitor | Giardia FBPA inh | LmPK inhibitor
CCOc1ccc(N=C/C=C/c2ccccc2)c(O)c1 | 22 | . | . | 64 | ? | .
O=C(Nc1cccnc1Cl)c1noc2c1CCc1ccccc1-2 | 34 | . | . | 92 | . | .
CN(Cc1nc(Cc2cccc(F)c2)no1)CC1COCCO1 (configuration not stated) | . | . | . | . | . | .
Cc1c(Br)c([N+](=O)[O-])nn1CC(=O)N1CCCc2ccccc21 | . | . | . | . | . | .
CCOC(=O)C1CCCN(C(=O)c2cc3ccc(OC)cc3[nH]2)C1 (configuration not stated) | 23 | . | . | . | . | .
CC(=O)Nc1ccc(N/C=C(\C=O)c2nc3ccccc3o2)cc1 | . | . | . | . | . | .
C=CCSC1=NNC(c2ccc(C(C)(C)C)cc2)=NN1 | 32.3 | . | . | 79.1 | . | .
Cc1ccc(Cc2cnc(NC(=O)c3cccs3)s2)cc1 | 45.6 | ? | . | 192.5 | / | .
Cc1cc(C(=O)Nc2ccccc2)oc1C | 39 | . | . | 121 | / | 16µM
CN(C)CCNC(=O)CCCN1C(=O)c2cccnc2Oc2ccc(Cl)cc21 | / | / | .[15.4 µM] | / | / | /
COc1ccc(C2=NN(CCC(=O)NCCc3ccccc3)C(=O)CC2)cc1 | / | / | . | / | / | /
Cc1ccc(C(=O)Nc2nn(C)c3cccc(F)c23)cc1 | 18 | . | . | . | . | .
O=C(/C=C/c1ccc(Cl)c([N+](=O)[O-])c1)Nc1ccc(NC(=O)c2ccco2)cc1 | . | . | . | . | . | .
CCOc1cc2c(C#N)c(N3CCCCC3)nc(N)c2c(N)n1 | . | . | . | . | ? | .
O=CC1=C(c2ccccc2)Oc2ccccc2O1 | 38 | ? | . | 94 | . | .
O=C(Cc1ccc(F)cc1)Nc1cccc(-c2nc3cccnc3s2)c1 | / | / | . | / | / | /
O=C(c1cccc(Cl)c1)c1nn(-c2ccccc2)c(=O)cc1C(F)(F)F | . | . | . | . | . | .
O=C(Cn1c(=O)nc(-c2ccccc2)c2cc(Cl)ccc21)NCCCc1ccccc1 | / | / | . | / | / | /
O=C(Nn1cnc2ccccc2c1=O)c1ccc(Cl)c([N+](=O)[O-])c1 | . | . | . | . | . | .
CCc1ccc(OCCCC(=O)Nc2nccs2)cc1 | 28.6 | . | . | 52.9 | . | .
Cc1nn(-c2ccccc2)c(C)c1/C=N/n1c(-c2ccc(Cl)cc2)n[nH]c1=S | . | . | . | . | . | .
Clc1ccccc1CN1CCN(/N=C/C=C/c2ccco2)CC1 | 26 | . | . | 58 | . | .
O=C1CSC2=NCN(c3ccc4c(c3)OCO4)CN12 | 35 | ? | . | 96 | . | .
